Test results: PubChem BioAssay AID1458 (National Center for Advancing Translational Sciences (NCATS), 2008)
Out of some 210,000 compounds screened, about 5,900 (2.8%) were called active. Not shown: some 5% with an inconclusive outcome. The call rests on the fitted dose curve; in most records, active means well fitted activation curve with a large enough effect; inconclusive means small, poorly fitted or top-dose-only effect; inactive means no such curve, though single readings can be large or run the other way. Only a selection was taken, and actives are over-represented in it overall.

test: qHTS Assay for Enhancers of SMN2 Splice Variant Expression; conditions: HEK293 SMN2-luciferase splicing reporter, luminescence, 30-36 h; series mostly up to 46.1 µM; activity change, positive = activation: at the top concentration; further: nearly all actives have a fitted effect of over 55% in size; on activity change, positive = activation: % of control where 0% means no effect
Procedure, shortened: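 qHTS luciferase splicing reporter: luminescence rises when SMN2 exon 7 is included in transfected HEK293 cells. Compound exposure lasted 30-36 h at 37C, with 4.5 mM final sodium butyrate as control, followed by a ONE-Glo read.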
Potency means the concentration at half of the fitted maximal effect.

SMILES	activity change, positive = activation	Potency
O=C(CCOc1ccccc1)NCc1ccccc1	-5.69% (inactive)	
Cc1cc(Cl)ccc1OCc1nc(-c2ccncc2)no1		12.6 µM (active)
Cc1ccnc(NC(=O)c2ccoc2C)c1		15.8 µM (active)
Cc1ccc(C)c(N2CCN(Cc3nnc(-c4ccccc4)o3)CC2)c1	-9.43% (inactive)	
O=C(Nc1ccc2c(c1)CCC2)c1ccc(Br)s1		5.62 µM (active)
Cc1ccc(-n2c(C)cc(C(=O)CN3C(=O)C(=O)N(C4CCCC4)C3=O)c2C)cc1	-21.9% (inactive)	
Cc1nc2nc(SCC(=O)N(Cc3ccccc3)C(C)C)nn2c(C)c1Cc1ccccc1Cl	-19.2% (inactive)	
Cc1cccc(-n2c(C)cc(/C=N\NC(=O)c3cccs3)c2C)c1		2 µM (active)
O=C(c1ccccc1F)N1CCC(c2nc3c(nnn3Cc3cccc(F)c3)c(=O)[nH]2)CC1	3.36% (inactive)	
COc1ccc(C(=O)Nc2nc(-c3ccc(S(=O)(=O)N4CCOCC4)cc3)cs2)cc1	-69.5% (inactive)	
COCC(=O)N1CCC2(CCCN(c3ccccc3)C2)CC1	-3.22% (inactive)	
c1ccc(CN=C2Nc3ccccc3CS2)nc1		12.6 µM (active)
COc1ccccc1C(=O)NCCn1cc(SCc2ccccc2Cl)c2ccccc21	-39.6% (inactive)	
Cc1ccc(-c2nnc(-c3ccc(NC(=O)c4cccs4)cc3)o2)cc1	-10.5% (inactive)	
COc1ccc(N2CCN(C(=O)CSc3ncnc4c3cnn4-c3ccc(OC)cc3)CC2)cc1	-25.5% (inactive)	
c1ccc(-c2cn3cccnc3n2)cc1	5.81% (inactive)	
Cn1c(=O)c2c(nc(NCCc3ccccc3)n2Cc2ccccc2Br)n(C)c1=O	2.66% (inactive)	
CCC(C(=O)Nc1cccc(Cl)c1C)n1nc(-c2ccc(C)cc2)ccc1=O (stereo not drawn)	-3.41% (inactive)	
O=C(CSc1nnc(Nc2ccccc2)s1)Nc1cccnc1Cl	5.82% (inactive)	
CC1=C(C(=O)OCc2ccc(C)cc2)C(c2c(Cl)cccc2Cl)CC(=O)N1 (stereo not drawn)	1.93% (inactive)	
COc1ccc(-c2noc(CSc3nc4ccc(C)cc4[nH]3)n2)cc1	-46.7% (inactive)	
Cc1cc(-c2csc(N)n2)c(C)n1Cc1ccccc1	-2.13% (inactive)	
Cc1ccc(-c2nc3ccccc3[nH]2)cc1NC(=O)c1sc2ccccc2c1Cl	-58.7% (inactive)	
NS(=O)(=O)c1ccc(NC(=O)C(=O)Nc2ccc3nc4n(c(=O)c3c2)CCCCC4)cc1	0.304% (inactive)	

SMILES	activity change, positive = activation	Potency
COc1ccc(Cl)cc1-n1c(CCC(=O)O)ccc1-c1ccc(C)cc1	-4.16% (inactive)	
O=C(OC1CCOC1=O)c1ccc(-c2nc3ccccc3s2)s1 (stereo not drawn)		12.6 µM (active)
Cc1ccccc1NC(=O)Cn1c(=O)n(CCCCC(=O)NCc2ccccc2Cl)c(=O)c2ccccc21	-3.56% (inactive)	
CCS(=O)(=O)N1Cc2ccccc2CC1C(=O)Nc1nc2ccc(F)cc2s1 (stereo not drawn)		14.1 µM (active)
O=C(CCS(=O)(=O)c1ccccc1)Nc1nc2c(s1)CCCC2	-6.46% (inactive)	
CC(CC(=O)O)C(=O)c1ccc(Cl)c([N+](=O)[O-])c1 (stereo not drawn)	5.72% (inactive)	
CCOCCCNC(=O)c1c(NC(=O)Cc2coc3ccc(C)cc23)sc2c1CCC2	-4.12% (inactive)	
Cc1oc2ccc(O)c(CN3CCCCC3)c2c1C(=O)Nc1cccc(C(F)(F)F)c1	-3.24% (inactive)	
CCOc1ccc(S(=O)(=O)Nc2nc3cc(OC)ccc3s2)cc1	8.16% (inactive)	
CCc1ccc(-c2nnn(Cc3nc4ccccc4s3)n2)cc1	-8.76% (inactive)	
COc1cccc(NC(=O)N(Cc2cn(C)c3ccccc23)C2CCCCCC2)c1	-10.9% (inactive)	
Cc1ccc(Cc2nc(-c3cccc(C)c3)no2)cc1		11.2 µM (active)
Cc1cccc(NC(=O)Nc2nnc(-c3ccccc3)o2)c1	-14% (inactive)	
Cc1ccc(C)n1-c1nnc(N2CCC(C(=O)NCc3ccc(F)cc3)CC2)s1	-5.38% (inactive)	
CCOc1ccc(CCNC(=O)Cn2nc(CC)n3c(cc4sc(CC)cc43)c2=O)cc1OCC	-6.23% (inactive)	
Cc1cccc(-c2noc(-c3ccc(F)cc3)n2)c1		11.2 µM (active)
CC(=O)Nc1ccccc1NC(=O)c1cc(C)cc(C)c1	-2.07% (inactive)	
Cc1occc1C(=O)N1CCCc2ccccc21	23.4% (inactive)	
CCOC(=O)c1c(NC(=O)/C(C#N)=C/c2ccccc2)sc2c1CCC2	4.92% (inactive)	
Cc1ccc(NC(=O)NC(C)c2c(-n3cccc3)sc(C)c2C)c(C)c1 (stereo not drawn)	-3.47% (inactive)	
CC(C)CC(NS(=O)(=O)c1ccc2c(c1)oc(=O)n2C)C(=O)NCc1ccccc1Cl (stereo not drawn)	4.01% (inactive)	
COc1ccc(-c2c3c(=O)n(C)c(=O)n(C)c3c3c(C)nc4ccccc4n23)cc1	7.52% (inactive)	
CCNS(=O)(=O)c1cc(-c2nnc(Nc3cccc(C(F)(F)F)c3)c3ccccc23)ccc1C	-4.9% (inactive)	
Cc1nn(Cc2ccccc2)c(Cl)c1C(=O)OC1CCOC1=O (stereo not drawn)	15.5% (inactive)	

SMILES	activity change, positive = activation	Potency
COc1ccccc1NC(=O)CSc1oc(-c2ccco2)nc1S(=O)(=O)c1ccc(Br)cc1	2.03% (inactive)	
CC(=O)c1sc(NC(=O)c2ccc(C)cc2)nc1C		5.62 µM (active)
O=C1C(C=NCC2CCCO2)=C(O)c2ccccc21 (stereo not drawn)		11.2 µM (active)
COc1ccc(-c2csc(NC(=O)COC(=O)c3ccc(Br)o3)n2)cc1		0.794 µM (active)
CS(=O)(=O)c1ccc2nc(NC(=O)C3CCCCC3)sc2c1	-13% (inactive)	
O=C(CN1C(=O)COc2ccccc21)NCCN1CCc2ccccc2C1		7.08 µM (active)
COc1ccccc1Nc1c2c(nc3ccc(NC(=O)/C=C/c4cc(OC)c(OC)c(OC)c4)cc13)CCCC2	-99.9% (inactive)	
O=C(CSc1oc(-c2ccccc2)nc1S(=O)(=O)c1ccc(Br)cc1)NC1CCCCC1	-5.27% (inactive)	
Cc1cnc(NC(=O)CSc2c(Cl)cccc2Cl)s1	-24.3% (inactive)	
COc1cc(Cl)c(C)cc1NC(=O)CCc1nc2cccnc2n1Cc1cccs1	-6.37% (inactive)	
COc1ccccc1/C=C/c1nc(C#N)c(NC(C)c2ccccc2)o1 (stereo not drawn)	-1.39% (inactive)	
C#CC(C)(CC)NC(=O)Cn1nnc(-c2ccc(OCc3c(F)cccc3Cl)cc2)n1 (stereo not drawn)	-28% (inactive)	
FC(F)(F)c1cc(Nc2nc3ccccc3c3nncn23)ccc1Cl	-29.6% (inactive)	
O=C(COc1ccc(Cl)cc1)N(Cc1ccco1)Cc1ccco1	-7.98% (inactive)	
COc1cccc(NC(=O)CCNS(=O)(=O)c2ccc3c(c2)oc(=O)n3C)c1	-7.42% (inactive)	
O=C(NCc1ccc2c(c1)OCO2)c1ccc(Cl)s1	5.84% (inactive)	
Cc1cccc(C(=O)O)c1	-1.62% (inactive)	
CCOC(=O)C1CCCN(C(=O)Cn2ncc3c(C)n(Cc4ccc(F)cc4)c(C)c3c2=O)C1 (stereo not drawn)	-22.8% (inactive)	
Brc1ccc2c(c1)NC(c1cccnc1)=NC(c1ccccc1)=N2	26.1% (inactive)	
Cc1cc(NC(=O)C2CCC(CNS(=O)(=O)c3ccc(Br)s3)CC2)ccc1Br (stereo not drawn)	-18.2% (inactive)	
COc1ccccc1-c1nnc(NC(=O)c2cccc(N3C(=O)CCC3=O)c2)o1	2.48% (inactive)	
CCOc1ccc(OCC)c(NC(=O)c2c(C)nn(-c3ccccc3)c2-n2cccc2)c1	-0.729% (inactive)	
Cc1ccc(NN=C2C(=O)OC(C)(C)OC2=O)c(C)c1	29.2% (inactive)	
Cc1ccc(C(=O)NC2CCN(C(=O)N3CCOCC3)CC2)cc1	-9.36% (inactive)	

SMILES	activity change, positive = activation	Potency
CCSc1nnc(NC(=O)c2ccc(C)cc2)s1		14.1 µM (active)
COc1cccc(CNC(=O)Cn2ncn3c(cc4ccccc43)c2=O)c1	5.36% (inactive)	
COc1ccc(Cl)cc1NC(=O)Cn1c(=O)c2ccccc2n2nncc12	-15.1% (inactive)	
COc1ccc(OCC(=O)Nc2nnc(-c3ccco3)s2)cc1	4.15% (inactive)	
COc1ccc(CCN2C(=O)N(c3cccc(OC)c3)C(=O)C2CC(=O)Nc2ccccc2)cc1 (stereo not drawn)	-6.97% (inactive)	
Cc1ccc(C)c(Cn2c(=O)n(CCC(=O)NCc3ccc4c(c3)OCO4)c(=O)c3sccc32)c1	-7.25% (inactive)	
CCN(C(=O)Cn1cc(S(=O)(=O)N2CCN(c3ccccc3F)CC2)c2ccccc2c1=O)c1ccc(C)c(C)c1	7.16% (inactive)	
Cc1ccc2nc(-c3cccc(Br)c3)cc(C(=O)Nn3cnnc3)c2c1		12.6 µM (active)
Cc1cccc(N2CCN(C3=C(c4ccccc4)C(=O)c4ccccc43)CC2)c1C	1.91% (inactive)	
Cc1nc2cc(NCc3cccs3)ccc2n1C		7.94 µM (active)
Cc1ccccc1CSCC(=O)NC(=O)NC(C)(C)C	10.4% (inactive)	
COc1ccc2c(c1)Cc1sc(NC(=O)c3ccccc3Br)nc1-2	-19.7% (inactive)	
COc1ccccc1N1CCN(C(=O)c2cc(-c3ccc(Cl)c(Cl)c3)on2)CC1	7.06% (inactive)	
CCCC(=O)Nc1nc2ccc(NC(=O)c3c(F)c(F)c(OC)c(F)c3F)cc2s1	-26.8% (inactive)	
COc1cc2ccccc2cc1C(=O)Nc1cccc(-c2nc3ccccc3o2)c1	-1.36% (inactive)	
O=C(Cc1cccc2ccccc12)NCCC1=CCCCC1	-1.2% (inactive)	
CCOC(=O)c1ccc(NC(=O)c2csc3c2CCCCC3)cc1	-16.6% (inactive)	
COc1ccc(S(=O)(=O)NCCSc2nnnn2-c2ccccc2)cc1	-43.5% (inactive)	
Cc1cccc(CSc2nc3ccncc3n2CC(=O)N(C)C2CCCCC2)c1	3.04% (inactive)	
Cc1occc1C(=O)Nc1cccc(Cn2cccn2)c1	-12.3% (inactive)	
Cc1cccc(NC(=O)CSc2nnc(-c3ccco3)o2)c1	13.2% (inactive)	
